Among the data in publication PMC11006913 are binding signal values, retold here.

Experiment in all cases: PBM; 200 nM protein, PBS
Holding throughout (conditions): dsDNA, one strand shown

In experiment [1] the target is HOXB4 (Homo sapiens, UniProt P17483 148-234).
Experiment [2] concerns the target T1, VENTX (Homo sapiens, UniProt O95231 78-163, R121Q).
T1 sequence: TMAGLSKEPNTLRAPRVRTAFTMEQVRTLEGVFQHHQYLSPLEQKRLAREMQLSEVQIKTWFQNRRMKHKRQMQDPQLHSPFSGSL

Experiment [3] concerns the target ALX4 (Homo sapiens, UniProt Q9H161 200-286).
Experiment [4] has as its target T2, PAX4 (Homo sapiens, UniProt O43316 9-242, R200K).
T2 sequence: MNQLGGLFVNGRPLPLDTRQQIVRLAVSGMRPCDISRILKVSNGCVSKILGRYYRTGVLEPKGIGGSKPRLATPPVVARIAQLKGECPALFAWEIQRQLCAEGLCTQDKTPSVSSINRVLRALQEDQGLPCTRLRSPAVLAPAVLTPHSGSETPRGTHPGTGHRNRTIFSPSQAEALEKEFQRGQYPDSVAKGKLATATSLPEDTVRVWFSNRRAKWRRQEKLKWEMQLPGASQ

The target of experiment [5] is PRRX1 (Homo sapiens, UniProt P54821 80-166, F113S).
Chain of PRRX1 (Homo sapiens, UniProt P54821 80-166, F113S) (P54821 80-166 F113S): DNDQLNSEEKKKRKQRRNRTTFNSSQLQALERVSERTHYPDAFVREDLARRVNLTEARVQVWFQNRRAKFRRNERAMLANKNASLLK
Experiment [6] has as its target T3, VENTX (Homo sapiens, UniProt O95231 78-163, Y115F).
T3 sequence: T1 sequence with Y38F, Q44R

Experiment [7] has as its target T4, PAX4 (Homo sapiens, UniProt O43316 9-242).
T4 sequence: T2 sequence with K192R

Experiment [8] deals with HOXA2 (Homo sapiens, UniProt O43364 129-215, R185T).
Chain of HOXA2 (Homo sapiens, UniProt O43364 129-215, R185T) (O43364 129-215 R185T): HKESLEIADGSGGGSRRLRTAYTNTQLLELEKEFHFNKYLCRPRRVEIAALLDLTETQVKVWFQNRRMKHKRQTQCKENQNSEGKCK
For experiment [9], the target named is HOXA4 (Homo sapiens, UniProt Q00056 201-287, R217L).
Chain of HOXA4 (Homo sapiens, UniProt Q00056 201-287, R217L) (Q00056 201-287 R217L): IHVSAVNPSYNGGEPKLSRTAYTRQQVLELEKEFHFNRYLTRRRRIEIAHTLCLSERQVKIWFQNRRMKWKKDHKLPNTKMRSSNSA
Experiment [10] deals with HOXB4 (Homo sapiens, UniProt P17483 148-234, V174I).
Chain of HOXB4 (Homo sapiens, UniProt P17483 148-234, V174I) (P17483 148-234 V174I): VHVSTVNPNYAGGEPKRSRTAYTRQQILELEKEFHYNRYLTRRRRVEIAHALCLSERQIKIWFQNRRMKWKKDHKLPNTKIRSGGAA
For experiment [11], the target named is T5, PAX4 (Homo sapiens, UniProt O43316 9-242, R200Q).
T5 sequence: T2 sequence with K192Q

Experiment [12] addresses HOXA2 (Homo sapiens, UniProt O43364 129-215, R185K).
Experiment [13] concerns the target T6, PAX4 (Homo sapiens, UniProt O43316 9-242, F177V).
T6 sequence: T2 sequence with F169V, K192R

Experiment [14] has as its target MSX2 (Homo sapiens, UniProt P35548 130-214).
Experiment [15] has as its target T7, PAX4 (Homo sapiens, UniProt O43316 9-242, F177Y).
T7 sequence: T2 sequence with F169Y, K192R

In experiment [16] the target is MSX2 (Homo sapiens, UniProt P35548 130-214, F161Y).
Chain of MSX2 (Homo sapiens, UniProt P35548 130-214, F161Y) (P35548 130-214 F161Y): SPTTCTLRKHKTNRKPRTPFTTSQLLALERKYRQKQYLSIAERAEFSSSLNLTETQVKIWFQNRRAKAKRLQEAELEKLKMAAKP
Experiment [17] has as its target VAX1 (Homo sapiens, UniProt Q5SQQ9 86-172, T142I).
For experiment [18], the target named is HOXA4 (Homo sapiens, UniProt Q00056 201-287, W262F).
Chain of HOXA4 (Homo sapiens, UniProt Q00056 201-287, W262F) (Q00056 201-287 W262F): as the sequence (Q00056 201-287 R217L) above, with L17R, W62F counted along it
The target of experiment [19] is PRRX1 (Homo sapiens, UniProt P54821 80-166).
Chain of PRRX1 (Homo sapiens, UniProt P54821 80-166) (P54821 80-166): as the sequence (P54821 80-166 F113S) above, with S34F counted along it
Experiment [20] addresses VAX1 (Homo sapiens, UniProt Q5SQQ9 86-172, K157R).

Substitutions are numbered along the chain they refer to.

Chain of HOXA2 (Homo sapiens, UniProt O43364 129-215, R185K) (O43364 129-215 R185K): as the sequence (O43364 129-215 R185T) above, with T57K counted along it
Chain of HOXB4 (Homo sapiens, UniProt P17483 148-234) (P17483 148-234): as the sequence (P17483 148-234 V174I) above, with I27V counted along it
Chain of VAX1 (Homo sapiens, UniProt Q5SQQ9 86-172, T142I) (Q5SQQ9 86-172 T142I): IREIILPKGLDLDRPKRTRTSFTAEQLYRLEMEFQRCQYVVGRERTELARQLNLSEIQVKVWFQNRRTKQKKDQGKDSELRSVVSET
Chain of VAX1 (Homo sapiens, UniProt Q5SQQ9 86-172, K157R) (Q5SQQ9 86-172 K157R): as the sequence (Q5SQQ9 86-172 T142I) above, with I57T, K72R counted along it
Chain of MSX2 (Homo sapiens, UniProt P35548 130-214) (P35548 130-214): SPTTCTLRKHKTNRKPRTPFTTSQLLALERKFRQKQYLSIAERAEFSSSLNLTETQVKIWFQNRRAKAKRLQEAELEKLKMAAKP
Chain of ALX4 (Q9H161 200-286): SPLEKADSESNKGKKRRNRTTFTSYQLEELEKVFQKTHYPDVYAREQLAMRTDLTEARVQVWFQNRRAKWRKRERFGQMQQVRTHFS

Regarding TTAATTAA, the binding signal in experiment [1] was 13.5 upbm affinity estimate (log intensity, higher = more binding, comparable within an allelic series); in [2], 12.4 upbm affinity estimate (log intensity, higher = more binding, comparable within an allelic series); in experiment [3], 14.7 upbm affinity estimate (log intensity, higher = more binding, comparable within an allelic series); in [4], 12.1 upbm affinity estimate (log intensity, higher = more binding, comparable within an allelic series); in [5], 12.1 upbm affinity estimate (log intensity, higher = more binding, comparable within an allelic series); in experiment [6], 12.1 upbm affinity estimate (log intensity, higher = more binding, comparable within an allelic series). The binding signal in [7] is 12.6 upbm affinity estimate (log intensity, higher = more binding, comparable within an allelic series); in [8], 13.7 upbm affinity estimate (log intensity, higher = more binding, comparable within an allelic series); in experiment [9] it was 13.2 upbm affinity estimate (log intensity, higher = more binding, comparable within an allelic series); in experiment [10], 14.2 upbm affinity estimate (log intensity, higher = more binding, comparable within an allelic series); in experiment [11], 12.6 upbm affinity estimate (log intensity, higher = more binding, comparable within an allelic series); in experiment [12] it was 13.7 upbm affinity estimate (log intensity, higher = more binding, comparable within an allelic series). Also, the binding signal in experiment [13] is 11.2 upbm affinity estimate (log intensity, higher = more binding, comparable within an allelic series); in experiment [14], 13.9 upbm affinity estimate (log intensity, higher = more binding, comparable within an allelic series); in experiment [15], 11.6 upbm affinity estimate (log intensity, higher = more binding, comparable within an allelic series); in experiment [16] it was 13.5 upbm affinity estimate (log intensity, higher = more binding, comparable within an allelic series); in [17], 13.6 upbm affinity estimate (log intensity, higher = more binding, comparable within an allelic series); in experiment [18], 13.1 upbm affinity estimate (log intensity, higher = more binding, comparable within an allelic series). For the same sequence, the binding signal in experiment [19] was 13.7 upbm affinity estimate (log intensity, higher = more binding, comparable within an allelic series); in experiment [20], 13.5 upbm affinity estimate (log intensity, higher = more binding, comparable within an allelic series).
As for GCTAATTA, the binding signal in experiment [1] is 13.6 upbm affinity estimate (log intensity, higher = more binding, comparable within an allelic series); in experiment [2], 13 upbm affinity estimate (log intensity, higher = more binding, comparable within an allelic series); in experiment [3], 14.6 upbm affinity estimate (log intensity, higher = more binding, comparable within an allelic series); in [4], 12.3 upbm affinity estimate (log intensity, higher = more binding, comparable within an allelic series); in experiment [5], 12 upbm affinity estimate (log intensity, higher = more binding, comparable within an allelic series); in [6], 12.8 upbm affinity estimate (log intensity, higher = more binding, comparable within an allelic series). Besides, the binding signal was 12.9 upbm affinity estimate (log intensity, higher = more binding, comparable within an allelic series) in [7]; 14.2 upbm affinity estimate (log intensity, higher = more binding, comparable within an allelic series) in experiment [8]; 13 upbm affinity estimate (log intensity, higher = more binding, comparable within an allelic series) in experiment [9]; 14.3 upbm affinity estimate (log intensity, higher = more binding, comparable within an allelic series) in experiment [10]; 12.9 upbm affinity estimate (log intensity, higher = more binding, comparable within an allelic series) in experiment [11]; 14.1 upbm affinity estimate (log intensity, higher = more binding, comparable within an allelic series) in experiment [12]. Also, the binding signal in experiment [13] is 10.9 upbm affinity estimate (log intensity, higher = more binding, comparable within an allelic series); in experiment [14], 14.3 upbm affinity estimate (log intensity, higher = more binding, comparable within an allelic series); in experiment [15], 11.4 upbm affinity estimate (log intensity, higher = more binding, comparable within an allelic series); in [16], 13.8 upbm affinity estimate (log intensity, higher = more binding, comparable within an allelic series); in experiment [17] it was 14.1 upbm affinity estimate (log intensity, higher = more binding, comparable within an allelic series); in experiment [18] it was 13 upbm affinity estimate (log intensity, higher = more binding, comparable within an allelic series). Moreover, the binding signal in [19] was 13.7 upbm affinity estimate (log intensity, higher = more binding, comparable within an allelic series); in experiment [20], 14.2 upbm affinity estimate (log intensity, higher = more binding, comparable within an allelic series).
As for AATTAATA, the binding signal in experiment [1] was 13.2 upbm affinity estimate (log intensity, higher = more binding, comparable within an allelic series); in experiment [2], 11.9 upbm affinity estimate (log intensity, higher = more binding, comparable within an allelic series); in experiment [3], 14 upbm affinity estimate (log intensity, higher = more binding, comparable within an allelic series); in experiment [4], 12 upbm affinity estimate (log intensity, higher = more binding, comparable within an allelic series); in [5] it was 11.4 upbm affinity estimate (log intensity, higher = more binding, comparable within an allelic series); in [6] it was 11.6 upbm affinity estimate (log intensity, higher = more binding, comparable within an allelic series). The binding signal in experiment [7] was 12.5 upbm affinity estimate (log intensity, higher = more binding, comparable within an allelic series); in [8], 12.6 upbm affinity estimate (log intensity, higher = more binding, comparable within an allelic series); in experiment [9] it was 12.3 upbm affinity estimate (log intensity, higher = more binding, comparable within an allelic series); in experiment [10], 13.9 upbm affinity estimate (log intensity, higher = more binding, comparable within an allelic series); in [11], 12.3 upbm affinity estimate (log intensity, higher = more binding, comparable within an allelic series); in experiment [12], 13.1 upbm affinity estimate (log intensity, higher = more binding, comparable within an allelic series). Besides, the binding signal was 10.8 upbm affinity estimate (log intensity, higher = more binding, comparable within an allelic series) in experiment [13]; 13.5 upbm affinity estimate (log intensity, higher = more binding, comparable within an allelic series) in experiment [14]; 11.2 upbm affinity estimate (log intensity, higher = more binding, comparable within an allelic series) in experiment [15]; 13.2 upbm affinity estimate (log intensity, higher = more binding, comparable within an allelic series) in experiment [16]; 12.8 upbm affinity estimate (log intensity, higher = more binding, comparable within an allelic series) in experiment [17]; 11.8 upbm affinity estimate (log intensity, higher = more binding, comparable within an allelic series) in experiment [18]. Further, the binding signal in [19] is 13.4 upbm affinity estimate (log intensity, higher = more binding, comparable within an allelic series); in [20], 12.5 upbm affinity estimate (log intensity, higher = more binding, comparable within an allelic series).
Consider GCAATTAA, for which the binding signal in experiment [1] is 13.2 upbm affinity estimate (log intensity, higher = more binding, comparable within an allelic series); in [2], 12.2 upbm affinity estimate (log intensity, higher = more binding, comparable within an allelic series); in [3] it was 13.8 upbm affinity estimate (log intensity, higher = more binding, comparable within an allelic series); in experiment [5], 11.1 upbm affinity estimate (log intensity, higher = more binding, comparable within an allelic series); in experiment [6], 11.9 upbm affinity estimate (log intensity, higher = more binding, comparable within an allelic series); in [8] it was 13.2 upbm affinity estimate (log intensity, higher = more binding, comparable within an allelic series). Also, the binding signal in experiment [9] is 12.4 upbm affinity estimate (log intensity, higher = more binding, comparable within an allelic series); in experiment [10] it was 13.9 upbm affinity estimate (log intensity, higher = more binding, comparable within an allelic series); in experiment [11] it was 12 upbm affinity estimate (log intensity, higher = more binding, comparable within an allelic series); in [12], 13.4 upbm affinity estimate (log intensity, higher = more binding, comparable within an allelic series); in experiment [14] it was 14.1 upbm affinity estimate (log intensity, higher = more binding, comparable within an allelic series); in [16] it was 13.7 upbm affinity estimate (log intensity, higher = more binding, comparable within an allelic series). Besides, the binding signal is 13.2 upbm affinity estimate (log intensity, higher = more binding, comparable within an allelic series) in experiment [17]; 11.8 upbm affinity estimate (log intensity, higher = more binding, comparable within an allelic series) in [18]; 13.2 upbm affinity estimate (log intensity, higher = more binding, comparable within an allelic series) in experiment [19]; 12.9 upbm affinity estimate (log intensity, higher = more binding, comparable within an allelic series) in [20].
